The panel holds about 83,000 compounds, 20% with a hit somewhere; the sample as a whole holds those more often.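 Note: values are percent growth. 100 is the growth of untreated cells, values between 100 and 0 indicate rising inhibition; between -100 and 0 indicates cell death.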 Values without a mark were called inactive. Activity calls are given as the source filed them. How the source made its calls: active means growth percent below 10; inactive means the rest.

These results are taken from PubChem BioAssay (NCI).

For the assay, the system named is MDA-MB-468 breast. Description: NCI-60 one-dose screen, 48 h (100 = growth as untreated, 0 = no growth, -100 = all killed). Conditions: 10 µM unless noted.
`NS(=O)(=O)c1ccc(C(=O)N=Nc2c(O)[nH]c3c(F)cccc23)cc1`: the growth is 96.3%.
On to `CN1CCN(Cc2ccc(NC(=O)c3cncc(C#Cc4cnc5ccc(OCC6(C)COC6)nn45)c3)cc2C(F)(F)F)CC1`, for which the growth is -73.8% (active).
On to `OC(COc1cccc2ccccc12)CN1CCN(c2ccccc2)CC1` (stereo not given), for which the growth was 77.6%.
As for `O=C(O)CCC(=O)OC[C@@H](NC(=O)C(Cl)Cl)[C@H](O)c1ccc([N+](=O)[O-])cc1`, the figure is 95.5%.
As for `O=c1cc(-c2ccccc2)oc2c1ccc1ccccc12`, the figure is 80.1%.
As for `CN(Cc1ccccc1)S(=O)(=O)/N=C1\NC(=O)NC1=C(Cl)Cl`, the figure is 22.3%; as for `Cc1nc(/N=C(N)/N=C(\N)c2cccc(Br)c2)sc1C`, 32.5%; as for `CCCCCCCCCCCCCCCCCC1=NC(C)(C)CN1CC(C)O` (stereo not given), 115%.
Take `O=c1onc(-c2ccccc2)c2ccccc12`: the growth was 108%.
To `Oc1ccc(/C=N/Nc2nnc(N/N=C/c3ccc(O)cc3O)c3ccccc23)c(O)c1` belongs -47.3% (active); to `COc1cc(/C=N/NC(=O)c2ccccc2Nc2ccnc(C(F)(F)F)c2)ccc1O`, 80.5%; to `O=C(CSc1nnc(-c2cccs2)n1-c1ccccc1)Nc1ccccc1F`, 67.1%.
To `CCOC(=O)c1cc2c(n1Cc1cc(OC)cc(OC)c1)-c1oncc1CCC2` belongs 22.4%.
Regarding `c1cc2c(ccc3[nH]c(-c4ccc5[nH]ncc5c4)c4c(c32)CCCC4)n1`, the growth was 76.7%.
To `Cc1cccc(Oc2ccc(Nc3ncnc4ccc(NC(=O)CN5CCN(C)CC5)cc34)cc2Cl)c1` belongs -62.9% (active).
